# Compound activity deposited in PubChem by National Center for Advancing Translational Sciences (NCATS).
# SW480 rereplic = A quantitative high throughput screen for small molecules that induce DNA re-replication in SW480 colon adenocarcinoma cells | SW480 DNA re-replication, Hoechst DNA content imaging, 48 h | Potency, µM (series often up to 46.1 µM), most hits filed as activators | 340,000 tested, 1.8% active; note: nearly all actives have a fitted effect of over 55% in size
#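 Treated cells incubate 48 hr (37 C, 5% CO2), are stained 40 min with Hoechst, and nuclear fluorescence is enumerated; a rise in nuclei with high DNA signal marks re-replication.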
# ELG1 DNA repair = qHTS screen for small molecules that inhibit ELG1-dependent DNA repair in human embryonic kidney (HEK293T) cells expressing luciferase-tagged ELG1; HEK293T ELG1-luciferase reporter, luminescence, 16 h; DNA damage induced by 5-fluorouridine; Potency, µM (titrated, usually from 46.1 µM), usual class: inhibitors; 330,000 tested, 2.3% active; note: nearly all actives have a fitted effect of over 55% in size
#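 5-Fluorouridine DNA damage + compound/DMSO, 2,000 cells/well, 16 h, 37 °C/5% CO2. ONE-Glo, 30 min RT, luminescence. Readout = decrease in reporter signal.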
# KB-V1 cytotox = qHTS assay for MDR1-selective chemotherapeutics: Primary screen using the drug-selected MDR subline cells KB-V1; KB-V1 MDR cells viability, CellTiter-Glo, 72 h; Potency, µM (titrated, usually from 46.1 µM), usual class: cytotoxic; 400,000 tested, 3.4% active; AID 1347076, 2019; note: nearly all actives have a fitted effect of over 60% in size
#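 Cytotoxicity via CellTiter-Glo luminescence after 72 h compound exposure at 37 degrees C. Cells: drug-selected KB-V1 line, DMEM phenol-red free plus 10% FBS. Compounds tested at multiple concentrations; normalized data fitted to concentration-effect curves.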
# MCF10A rerep = A quantitative high throughput screen for small molecules that induce DNA re-replication in MCF 10a normal breast cells; MCF 10A DNA re-replication, Hoechst nuclear intensity, 48 h; Potency, µM (doses to about 46.1 µM), most hits filed as activators; 350,000 tested, 2.9% active; AID 624296, 2012; note: nearly all actives have a fitted effect of over 50% in size
# KB-3-1 cytotox = qHTS assay for MDR1-selective chemotherapeutics: Primary screen using the parental adenocarcinoma cell KB-3-1. 400,000 tested, 1.4% active. AID 1347075, 2019. KB-3-1 viability, CellTiter-Glo ATP luminescence, 72 h. Potency, µM (doses to about 46.1 µM), hits mostly cytotoxic; note: nearly all actives have a fitted effect of over 60% in size
#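 Screening of KB-3-1 cells (DMEM, 10% FBS, phenol-red free) ran from lowest to highest compound concentration; after 72 h at 37 °C viability was read luminescently and curves fitted.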
# Numbers stand for hits; – = inactive; ? = inconclusive; · = no result given; ! = a repeat was not active; [ ] = dose if it differs, or a comment. Hits are enriched below; roughly 8.1% of the tested compounds scored in any of these assays. Calls come from the whole dose curve; as a rule, active = well fitted curve in the direction sought with a large enough effect; inconclusive = small, poorly fitted or top-dose-only effect, or another doubt; inactive = no such curve, though single readings can be large; an effect the other way counts as inactive or inconclusive.
SMILES,SW480 rereplic,ELG1 DNA repair,KB-V1 cytotox,MCF10A rerep,KB-3-1 cytotox
c1ccc(CNc2nc3ccccc3n2CCN2CCOCC2)nc1,?,–,–,23µM,–
Nc1nc(Nc2cccc(F)c2)nc(N2CCOCC2)c1[N+](=O)[O-],?,–,–,?,–
COC(=O)c1ccc(CC(=O)c2nc3ccccc3s2)cc1,–,?,–,–,–
N#C/C(=C\c1cn(CC(=O)N2CCCCC2)c2ccccc12)C(=O)NCc1ccc2c(c1)OCO2,1.6µM,–,26µM,–,–
COc1cccc(C(=O)Nc2sc3c(c2C(=O)O)CCCC3)c1,–,?,?,–,18.4µM
O=C(NCC(=O)N1CCN(c2ccccc2O)CC1)c1ccco1,–,?,–,–,–
O=C(Nc1cccc(Cl)c1)c1cc(N=Nc2ccc([N+](=O)[O-])cc2Cl)ccc1O,–,–,?,–,21µM
CC(=O)Nc1ccc(S(=O)(=O)N2CCN=C2c2ccccc2)cc1,–,8.2µM,–,–,–
Oc1ccc(/C=N/N2CCN(C3c4ccccc4-c4ccccc43)CC2)cc1,–,–,–,?,–
O=C(Oc1ccc(F)cc1C(=O)/C=C/c1cccs1)c1cccc([N+](=O)[O-])c1,13µM,?,–,?,–
CCCn1c2ccccc2c2nnc(SCCN3CCOCC3)nc21,–,?,–,–,–
CC(=O)c1cccc(-c2ccnc3c2CC(C(=O)NCC2CCOCC2)O3)c1 (stereo unspecified),·,·,–,·,4.61µM
O=C(NC1CCCCC1)C(C1CC1)n1c(=O)c(-c2cc3ccccc3[nH]2)nc2ccccc21 (stereo unspecified),·,·,23µM,·,?
COc1ccc(OCCNC(=O)c2ccc3nc(C)c(N(C)Cc4ccc(NC(C)=O)cc4)n3c2)cc1,·,·,–,·,–
Cc1ccc(SCc2nc3ccccc3n2CC(=O)Nc2ccccc2)cc1,?,–,?,?,–
CCCCCn1c(=O)[nH]c2cc(C(=O)NCc3ccc4c(c3)OCO4)ccc2c1=O,–,–,–,–,–
O=C(N/N=C/c1c(O)n(Cc2ccccc2)c(=O)c2ccccc12)c1cccnc1,–,?,?,?,18µM
O=S(=O)(NCCc1ccccc1)c1cccc2nsnc12,?,–,?,5.17µM,–
CCn1c(N2CCN(CC(=O)c3ccc(OC)cc3)CC2)nc2ccccc21,–,–,–,–,–
Cc1ccc2cccc(OCCCOc3ccccc3F)c2n1,?,–,–,13µM,–
O=C(Cc1ccc(F)cc1)Nc1nc(-c2ccc(F)c(F)c2)cs1,–,–,–,–,?
CC(=O)Nc1ccc(NC(=O)COC(=O)c2c3c(nc4ccccc24)CCN(Cc2ccccc2)C3)cc1,–,2.3µM,–,?,–
Nc1ccccc1C(=O)NNc1ncc(C(F)(F)F)cc1Cl,5.8µM,–,?,15µM,–
O=C1Nc2ccc(Br)cc2/C1=C/C(=O)c1ccccc1,?,·,?,18µM,?
COc1cccc(C(=O)NNc2nc(C)cc(C)n2)c1,0.52µM,–,?,?,–
SMILES,SW480 rereplic,ELG1 DNA repair,KB-V1 cytotox,MCF10A rerep,KB-3-1 cytotox
O=C(c1ccc(S(=O)(=O)NCC2CCCO2)cc1)N1CCN(c2cccc(Cl)c2)CC1 (stereo unspecified),–,9.2µM,–,–,?
COc1cc(-c2nn3c(C4CCCCC4)nnc3s2)cc(OC)c1OC,–[9.22 µM],5.8µM,?,?,–
COc1cc(C(=O)N2CCN(c3ccccc3Cl)CC2)ccc1OCC(=O)N1CCOCC1,–,?,–,–,–
COc1ccccc1N1CCN(C(=O)Cn2cnc3c2c(=O)n(C)c(=O)n3C)CC1,–,?,–,–,–
C=CCCC(=O)N1C[C@H]2CCN(C)[C@H]2C[C@H]1c1ccccc1,·,·,–,·,–
COc1ccc(S(=O)(=O)N2CCc3ccccc32)cc1C(=O)O,–,–,–,–,–
CCc1ccc(Nc2nc(C)cc(C)c2C(N)=O)cc1,–[9.22 µM],–,–,–,–
COc1ccc(N=C2SC(CC(=O)Nc3ccccc3F)C(=O)N2Cc2ccco2)cc1 (stereo unspecified),·,23µM,–,–,–
CCOC(=O)c1c(-c2ccc(C)o2)csc1NC(=S)NC(=O)c1cccs1,–,16µM,–,–,?
CC(=O)c1cccc(NC(=O)Nc2ccc3c(c2)N(C)C(=O)CS3)c1,–,13µM,?,–,–
Cc1ccc(S(=O)(=O)N2CCN(c3nc(C)nc4sc5c(c34)CCC(C)C5)CC2)cc1 (stereo unspecified),·,–,·,·,·
O=C(Oc1ccc(Br)cc1C(=S)N1CCOCC1)c1ccccc1,–,–,–,–,–
O=C(CSc1ncnc2sc3c(c12)CCCC3)NC1CCS(=O)(=O)C1 (stereo unspecified),–,–,9.2µM,–,–
Cc1ccc(/C=C/C(=O)NC2CCCCCCC2)o1,23.1µM,?,–,?,–
Brc1ccc(CN2CCSCC2)cc1,–,–,–,–,–
CCn1c(SCC(=O)c2ccccc2)nnc1-c1cc2cc(Br)ccc2o1,–,–,18µM,?,?
COc1ccc(-c2nc(CS(=O)(=O)CC(=O)NCc3ccccc3OC)c(C)o2)cc1,–,–,–,–,–
CCc1ccc(-c2ccc(C(=O)Oc3ccc(Br)cc3)cc2)nc1,·,·,–,·,–
Cc1c2cnn(CC(=O)NCc3ccccn3)c(=O)c2c(C)n1Cc1ccccc1,–,–,–,–,–
CN1CCN(C(=O)CSc2nc(-c3cccs3)cc(-c3cccs3)c2C#N)CC1,?,?,?,20.6µM,?
CN(C)S(=O)(=O)c1cccc(C(=O)Nc2ccc(Cl)cn2)c1,–,?,23.1µM,–,–
COc1ccc(N2C(=O)CSC2c2ccc(F)c(F)c2)cc1 (stereo unspecified),–,?,–,–,–
COc1cccc(N2CCN(C(=O)c3cnn(C(C)(C)C)c3C3CCN(C(=O)OC(C)(C)C)CC3)CC2)c1,·,·,–,·,–
COc1cc2c(cc1OC)CN(C(=O)/C=C/c1cccs1)CC2,13µM,–,?,4.1µM,3.7µM
O=C(N/N=C/c1c(-c2ccccc2)[nH]c2ccccc12)c1cccnc1,23µM,–,–,?,?
SMILES,SW480 rereplic,ELG1 DNA repair,KB-V1 cytotox,MCF10A rerep,KB-3-1 cytotox
CNc1nc(Cl)c(SC)c(N2CCOCC2)n1,–,–,?,?,?
O=C(COC(=O)c1c2c(nc3ccccc13)/C(=C/c1ccco1)CC2)NC1CCCC1,13µM,?,16µM,7.3µM,–
CC(=O)c1sc(NC(=O)c2c(F)cccc2F)nc1-c1ccccc1,–,?,–,–,–
CCn1cc(C(=O)NCc2ccc3c(c2)OCO3)c(=O)c2cc(S(=O)(=O)N3CCOCC3)ccc21,–,?,–,–,–
CN(CC(=O)Nc1cccc(F)c1)CC(=O)Nc1cccc(S(=O)(=O)N2CCCCC2)c1,–,?,–,–,–
CCOC(=O)c1cc(C)sc1NC(=O)C(c1ccccc1)c1ccccc1,–,–,–,26µM,–
CC(N=C1NS(=O)(=O)c2ccccc21)C(=O)NCc1ccc2c(c1)OCO2 (stereo unspecified),–,–,–,–,–
